The list is not random: actives were taken first. Their share in the collection is about 4.1%.
pCIP destab – p/CIP-EGFP fusion destabilizers, primary screen, fluorescence, F442A cells; Q05BA5; 16 h; decrease of EGFP signal, % at 10 µM; hit rate 0.01% among 290,000;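 active = EGFP signal decrease of at least 30% at 10 µM or well 3 SD below plate mean, unless failing retest; inactive = the rest, including hits failing retest or dose response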
beta cell repl – inducers of MIN6 beta-cell proliferation, primary screen, ATP luminescence, uHTS | hit rate 0.29% among 330,000 | proliferation, % at 10 µM | MIN6 cells proliferation, ATPlite luminescence, 48 h; cells starved in 0.2% serum; 100% = growth in 10% serum;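 active = compounds whose signal lies at least 3.5 SD above the mean of all wells on their plate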;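 note: 0% = DMSO-treated cells in low-serum medium and 100% = 10% serum control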
MPTP block – mitochondrial permeability transition pore inhibitors, primary screen, biochemical, isolated mouse mitochondria, absorbance; Ca2+ swelling absorbance, 30 min; inhibition, % at 10 µM; hit rate 1.4% among 360,000; AID 602449, 2012;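 active = inhibition of 50% or more, scaled per plate between neutral and stimulator controls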;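 note: 0% = DMSO wells given calcium and 100% = 1 mM EGTA wells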
NR3A LBD binder – binders of NR3A ligand-binding domain, primary screen, biophysical, differential scanning fluorimetry, uHTS; Glutamate receptor ionotropic, NMDA 3A (GRIN3A) ligand-binding domain; Tm shift relative to glycine control, % at 25 µM; NR3A LBD differential scanning fluorimetry, Tm shift; 0% = protein alone, 100% = glycine-bound protein; hit rate 2.5% among 340,000;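 active = melting temperature shift of at least 10% of the positive control shift, at one fixed dose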
FAS-TE inh – FAS thioesterase domain inhibitors, primary screen, biochemical, fluorescence intensity, uHTS; inhibition, % at 15 µM; Fatty acid synthase (Homo sapiens), P49327; recombinant FAS-TE, OMFH fluorogenic substrate, fluorescence endpoint; AID 602261, 2012; hit rate 0.67% among 360,000;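 active = compounds whose normalised, plate-corrected inhibition of enzyme fluorescence in the single-dose primary screen is 50% or more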;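 note: 0% = DMSO with enzyme and 100% = substrate without enzyme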
* hit, by the source's call.

How did CC(=O)c1ccc2c3c(cc(C)c2c1)CCCC3 do in these assays?
MPTP block: 1; NR3A LBD binder: 3; FAS-TE inh: 27

What do the screens show for `CCOC(=O)NC(=O)CSc1nc(C)cc(C(F)(F)F)c1C#N`?
pCIP destab: -21; beta cell repl: -2; MPTP block: -1; NR3A LBD binder: 1; FAS-TE inh: -29

How did CC(OC(=O)c1ccc(NS(=O)(=O)c2ccc3[nH]c(=O)[nH]c3c2)cc1)C(=O)Nc1ccc(Cl)cc1 (stereo unspecified) do in these assays?
pCIP destab: -10; beta cell repl: -5; MPTP block: 1; NR3A LBD binder: 15*; FAS-TE inh: 23

How did C[C@H](CO)N1C[C@H](C)[C@@H](CN(C)S(C)(=O)=O)Oc2c(NC(=O)Nc3ccc(C(F)(F)F)cc3)cccc2C1=O do in these assays?
beta cell repl: -5; MPTP block: 1; NR3A LBD binder: -10; FAS-TE inh: 24

Results for CCOC(=O)C1(C)CCCCN1C(=O)c1ccoc1 (stereo unspecified) ?
MPTP block: 2; FAS-TE inh: -8

What do the screens show for `Cc1ccc2nc(SCC(=O)Nc3ccc(C(N)=O)cc3)[nH]c2c1`?
pCIP destab: 2; beta cell repl: 0; MPTP block: 2; NR3A LBD binder: -2; FAS-TE inh: -4

What do the screens show for `COc1ccccc1-c1cc(C(F)(F)F)c(C#N)c(=O)[nH]1`?
pCIP destab: -10; beta cell repl: -1; MPTP block: 0; NR3A LBD binder: -1; FAS-TE inh: -1

How did O=C(O)c1ccccc1C(=O)Nc1nccs1 do in these assays?
pCIP destab: 12; beta cell repl: -1; MPTP block: 1; NR3A LBD binder: 1; FAS-TE inh: -5

Results for O=C(CSc1n[nH]c(=O)n1-c1ccccc1)Nc1ccccc1 ?
pCIP destab: -14; beta cell repl: 2; MPTP block: 2; NR3A LBD binder: 1; FAS-TE inh: -1

Results for COc1ccc(-c2nc3ccccc3s2)cc1 ?
pCIP destab: -7; MPTP block: 2; NR3A LBD binder: 40*; FAS-TE inh: 17

Results for Cc1ccc(S(=O)(=O)N(Cc2cccc(C)c2)C(=O)N2CCN(C)CC2)cc1 ?
beta cell repl: -3; MPTP block: 0; NR3A LBD binder: 2; FAS-TE inh: -6

Results for Cc1ccn2c(Cc3ccccc3)c(-c3ccc(F)cc3)nc2c1 ?
MPTP block: -1; FAS-TE inh: 14

What do the screens show for `COc1ccc(C(C)(O)c2nc(-c3ccccc3C)cs2)cc1` (stereo unspecified)?
MPTP block: 0; FAS-TE inh: 11

What do the screens show for `COc1cc2oc(=O)cc(CN3CCOCC3)c2cc1Cl`?
MPTP block: 0; FAS-TE inh: 1

Results for Cc1ccc(-c2cc(N)n(-c3ccccc3)n2)cc1 ?
pCIP destab: -21; beta cell repl: -3; MPTP block: 1; NR3A LBD binder: 26*; FAS-TE inh: 1

What do the screens show for `Cc1nc(NCc2ccccc2)sc1C(=O)Nc1ccccc1`?
pCIP destab: -7; beta cell repl: -3; MPTP block: -5; NR3A LBD binder: -8; FAS-TE inh: -2

What do the screens show for `COc1cc(-c2oc3cc(O)cc(O)c3c(=O)c2O[C@@H]2O[C@H](COC3O[C@@H](C)[C@H](O)[C@@H](O)[C@H]3O)[C@@H](O)[C@H](O)[C@H]2O)ccc1O` (stereo partly specified)?
beta cell repl: -4; MPTP block: 0; NR3A LBD binder: 13*; FAS-TE inh: -15

How did Cc1cc(N/N=C/c2ccc(O)cc2O)nc(-n2nc(C)cc2C)n1 do in these assays?
pCIP destab: 0; MPTP block: 2; NR3A LBD binder: 27*; FAS-TE inh: -2

How did Cc1cccc(OCC(=O)NCC(=O)N/N=C/c2cc(Br)cc(Br)c2O)c1 do in these assays?
pCIP destab: -13; beta cell repl: 0; MPTP block: 0; NR3A LBD binder: 17*; FAS-TE inh: 23

Results for COc1cc(C2c3c(-c4cc(C)cc(C)c4O)n[nH]c3C(=O)N2CCCO)cc(OC)c1OC (stereo unspecified) ?
pCIP destab: -2; beta cell repl: 0; MPTP block: 0; NR3A LBD binder: 345*; FAS-TE inh: -29

Results for COc1ccccc1/C=C/C=N/n1c(C2CCCCC2)n[nH]c1=S ?
pCIP destab: 8; beta cell repl: 0; MPTP block: 4; NR3A LBD binder: 13*; FAS-TE inh: 7

Results for Clc1ccc(SCNc2ccccc2Cl)cc1 ?
pCIP destab: -1; beta cell repl: -6; MPTP block: -1; NR3A LBD binder: 10*; FAS-TE inh: 5

How did Oc1ccc(N=Nc2n[nH]c(-c3ccccc3)n2)cc1 do in these assays?
pCIP destab: -4; beta cell repl: -5; MPTP block: 0; NR3A LBD binder: 10*; FAS-TE inh: -4

What do the screens show for `COc1ccc(C(O)c2nc(-c3ccccc3)cs2)cc1` (stereo unspecified)?
MPTP block: 0; FAS-TE inh: 5

What do the screens show for `O=C(O)C(SC(C(=O)O)c1ccccc1)c1ccccc1` (stereo unspecified)?
MPTP block: 1; NR3A LBD binder: 0; FAS-TE inh: -7

How did COc1ccc(CN(C)S(=O)(=O)c2nnc(NC(=O)c3cccc(OC)c3)s2)cc1 do in these assays?
pCIP destab: 1; beta cell repl: -2; MPTP block: 11; NR3A LBD binder: -1; FAS-TE inh: 6

What do the screens show for `COCCNC(=O)C1(C)CCCN(C(=O)c2ccc(N(C)C)cc2)C1` (stereo unspecified)?
MPTP block: -2; FAS-TE inh: -5

How did CCOc1cc(/C=N/NC(=O)c2cc3c(ccc4ccccc43)o2)ccc1O do in these assays?
pCIP destab: 3; beta cell repl: 4; MPTP block: 1; NR3A LBD binder: 28*; FAS-TE inh: 0

How did Cc1ccc2nc(-c3ccc(SCC(=O)N4CCc5ccccc54)nc3)[nH]c2c1 do in these assays?
pCIP destab: 5; beta cell repl: -3; MPTP block: 4; NR3A LBD binder: 23*; FAS-TE inh: 11

How did CC(=O)Nc1ccc(Nc2cc(C(C)C)nc3c(-c4ccccc4)c(C)nn23)cc1 do in these assays?
pCIP destab: -10; beta cell repl: -4; MPTP block: 2; NR3A LBD binder: 17*; FAS-TE inh: 37

How did CC(=O)c1ccc(NC(=O)c2ccc(NC(=O)c3ccco3)cc2)cc1 do in these assays?
pCIP destab: -5; beta cell repl: 0; MPTP block: 0; NR3A LBD binder: 13*; FAS-TE inh: -2

How did Clc1cccc(-c2nc3nc4ccccc4nc3n2Cc2ccccc2)c1 do in these assays?
pCIP destab: -7; beta cell repl: -2; MPTP block: 1; NR3A LBD binder: 12*; FAS-TE inh: 19
